Bioassay records deposited in PubChem by several laboratories.
Mtb FBA inh – Mtb fructose-bisphosphate aldolase inhibition; P9WQA3; purified M. tuberculosis FBA, fluorescence read-out; inhibition, % at 1 µM; 360,000 compounds, 2.3% hits; AID 588726; in the data active = inhibition above about 27%;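 note: 0% = vehicle and 100% = reference inhibitor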
Rv3671c inh – Rv3671c (M. tuberculosis) protease inhibition; P9WHR9; 320,000 compounds, 0.048% hits; inhibition, % at 5.96 µM; in the data active = inhibition above about 38%;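 note: extracellular domain of Rv3671c used as enzyme; 0% = enzyme with DMSO and 100% = no enzyme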
Target sequence (P9WHR9 whole entry, looked up, the tested form may be a part): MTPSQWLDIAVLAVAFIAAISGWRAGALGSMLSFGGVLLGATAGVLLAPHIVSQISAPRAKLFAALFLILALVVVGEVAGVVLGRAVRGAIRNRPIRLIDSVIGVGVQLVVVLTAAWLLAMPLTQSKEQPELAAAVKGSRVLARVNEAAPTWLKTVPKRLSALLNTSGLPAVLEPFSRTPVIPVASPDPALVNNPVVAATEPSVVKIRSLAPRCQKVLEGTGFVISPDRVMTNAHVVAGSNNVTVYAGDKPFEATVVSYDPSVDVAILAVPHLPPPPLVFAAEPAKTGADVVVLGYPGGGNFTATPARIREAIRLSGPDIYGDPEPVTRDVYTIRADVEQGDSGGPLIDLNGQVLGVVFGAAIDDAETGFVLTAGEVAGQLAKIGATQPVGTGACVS
FadD28 binding – M. tuberculosis FadD28 bisubstrate binding inhibition | FadD28 bisubstrate probe binding, fluorescence polarization | inhibition, % at 12.5 µM | 360,000 compounds, 0.22% hits; in the data active = inhibition above about 8.5%, passing the limit was not always enough
Mtb BioA inh – BioA (M. tuberculosis) enzyme inhibition | inhibition, % at 9.99 µM | 360,000 compounds, 0.096% hits | AID 602481 | purified M. tuberculosis BioA enzyme, plate reader; in the data active = inhibition above about 40%
GDH-TPI counter – counter-screen for M. tuberculosis FBA inhibitors: GDH-TPI coupled enzymes; inhibition, % at 4.8 µM; GDH-TPI coupled enzyme counterscreen, NADH absorbance; 360,000 compounds, 1.2% hits; in the data active = inhibition above about 30%;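 note: 0% = DMSO wells and 100% = wells lacking the enzyme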
Starred values were filed as active, the others as inactive. A selection: hits, their analogues and other compounds. The true share with any hit is near 3%.

How did Oc1ccc(/C=N/n2c(-c3ccccc3)n[nH]c2=S)cc1Br do in these assays?
Mtb FBA inh: -1; FadD28 binding: -1; Mtb BioA inh: 4; GDH-TPI counter: 48*

Results for COCCCn1c(=N)c(C(=O)NCC2CCCO2)cc2c(=O)n3cccc(C)c3nc21 (stereo unspecified) ?
Mtb FBA inh: active; Rv3671c inh: -3; FadD28 binding: -4; Mtb BioA inh: 5; GDH-TPI counter: 2

How did CCC(=O)N(C)C[C@@H]1Oc2cc(C#CC3CC3)ccc2S(=O)(=O)N([C@@H](C)CO)C[C@H]1C do in these assays?
Mtb BioA inh: -1

How did COc1cccc(OCC(O)CN2CCC(CN3C(=O)c4cccc5cccc(c45)C3=O)CC2)c1 (stereo unspecified) do in these assays?
Mtb FBA inh: 20; Rv3671c inh: -2; FadD28 binding: -1; GDH-TPI counter: 12

Results for NS(=O)(=O)c1ccc(N=Nc2c(O)c(C(=O)O)cc3ccccc23)cc1 ?
Mtb FBA inh: -8; Rv3671c inh: 0; FadD28 binding: 5; Mtb BioA inh: 0; GDH-TPI counter: 2

What do the screens show for `O=C(OCC(=O)N1CCN(C(=O)c2ccco2)CC1)c1ccccc1NCCO`?
Mtb FBA inh: 124*; Rv3671c inh: -3; FadD28 binding: -2; Mtb BioA inh: 0; GDH-TPI counter: 8

What do the screens show for `CS(=O)(=O)c1ccc2nc(NC(=O)c3cc4ccccc4o3)sc2c1`?
Mtb FBA inh: 5; Rv3671c inh: 9; FadD28 binding: -8; Mtb BioA inh: 0; GDH-TPI counter: 47*

Results for COc1ccc(C=NNC(=O)c2cc(C)oc2C)cc1O ?
Mtb FBA inh: 1; Rv3671c inh: 7; FadD28 binding: -3; Mtb BioA inh: 0; GDH-TPI counter: 31*

How did COC(=O)c1c(N)n(-c2ccc(NC(C)=O)cc2)c2nc3ccccc3nc12 do in these assays?
Mtb FBA inh: 109*; Rv3671c inh: -7; FadD28 binding: -2; Mtb BioA inh: -1; GDH-TPI counter: 19

How did N=c1c(S(=O)(=O)c2ccc(Br)cc2)cc2c(=O)n3ccccc3nc2n1Cc1ccco1 do in these assays?
Mtb FBA inh: 131*; Rv3671c inh: -7; FadD28 binding: -14; Mtb BioA inh: -2; GDH-TPI counter: 15

Results for C/C=C/c1ccc([C@H]2[C@@H](CO)N(C(=O)CC)[C@@H]2CNC(=O)CC)cc1 ?
Mtb BioA inh: -2

Results for CCCCOc1ccc(C2OC34CCCCC3C(C#N)(C#N)C2(C#N)C(=N)O4)cc1 (stereo unspecified) ?
Mtb FBA inh: 73*; Rv3671c inh: 12; FadD28 binding: inconclusive; Mtb BioA inh: -9; GDH-TPI counter: -3

How did C[C@@H]1CN([C@H](C)CO)C(=O)c2cc(NC(=O)Nc3cccc4ccccc34)ccc2O[C@H]1CN(C)C(=O)Nc1ccc2c(c1)OCO2 do in these assays?
Mtb BioA inh: -4

What do the screens show for `CO[C@H]1CN(C)C(=O)c2ccc(NS(=O)(=O)c3ccccc3C)cc2OC[C@@H](C)N(C)C[C@@H]1C`?
Mtb BioA inh: -1

Results for O=C(Cc1nc2ccccc2[nH]1)N/N=C/c1ccccc1 ?
Mtb FBA inh: 19; Rv3671c inh: -14; FadD28 binding: -1; GDH-TPI counter: 5

How did C/C(=C\C(=O)c1ccccc1)NCc1ccc(F)cc1 do in these assays?
Mtb FBA inh: 3; Rv3671c inh: -13; FadD28 binding: -2; Mtb BioA inh: 2; GDH-TPI counter: 31*

How did CCOC(=O)c1c(C)n(C)c2cc([N+](=O)[O-])c(O)c([N+](=O)[O-])c12 do in these assays?
Mtb FBA inh: 4; Rv3671c inh: -4; FadD28 binding: -4; Mtb BioA inh: 4; GDH-TPI counter: -5

What do the screens show for `CCCCOCCCn1c(-c2ccco2)nc2nc3ccccc3nc21`?
Mtb FBA inh: active; Rv3671c inh: 1; FadD28 binding: -3; Mtb BioA inh: 1; GDH-TPI counter: 29

What do the screens show for `CCCOc1ccccc1C1C(C(=O)OC)=CN(C(C)C)C=C1C(=O)OC`?
Mtb FBA inh: 165*; Rv3671c inh: 1; FadD28 binding: -1; Mtb BioA inh: 0; GDH-TPI counter: 13

What do the screens show for `COc1ccccc1S(=O)(=O)N[C@H]1C=C[C@@H](CC(=O)NCc2cccc(F)c2)O[C@H]1CO`?
Mtb BioA inh: 0

What do the screens show for `CCCNC(=O)NC(=O)COC(=O)c1oc2ccc(OCC)cc2c1C`?
Mtb FBA inh: 23; Rv3671c inh: 3; FadD28 binding: -1; Mtb BioA inh: 0; GDH-TPI counter: 4

How did CN(C)C(=O)C[C@H]1C[C@@H]2c3cc(NC(=O)NC4CCCC4)ccc3O[C@@H]2[C@H](CO)O1 do in these assays?
Mtb BioA inh: 0

Results for Cc1cc(C(=O)N/N=C/C=C/c2ccc3c(c2)OCO3)n[nH]1 ?
Mtb FBA inh: 3; Rv3671c inh: 2; FadD28 binding: 0; Mtb BioA inh: 2; GDH-TPI counter: 50*

How did COc1ccc2c(c1)/C(=N/N1C(=O)c3ccccc3C1=O)C(=O)N2 do in these assays?
Rv3671c inh: -12

How did NC1CCN(c2c(F)cc3c(=O)c(C(=O)O)cn(C4CC4)c3c2Cl)C1 (stereo unspecified) do in these assays?
Mtb FBA inh: 3; Rv3671c inh: -2; FadD28 binding: 0; Mtb BioA inh: 1; GDH-TPI counter: 34*

Results for C(=C\c1ccco1)/c1nc2ccccc2[nH]1 ?
Mtb FBA inh: 23; Rv3671c inh: 5; FadD28 binding: -3; GDH-TPI counter: 28

How did C[C@H](CO)N1C[C@H](C)[C@H](CN(C)Cc2ccccc2)Oc2c(NC(=O)C3CCOCC3)cccc2C1=O do in these assays?
Mtb BioA inh: -1

What do the screens show for `CN(C)Cc1cn(CC[C@@H]2CC[C@@H](NC(=O)Nc3ccc4c(c3)OCO4)[C@H](CO)O2)nn1`?
Mtb BioA inh: -1

What do the screens show for `O=C1OCCN1C(=O)[C@H]1[C@H](c2ccccc2)C(c2ccccc2)=NN1c1ccccc1`?
Mtb FBA inh: 10; FadD28 binding: -2; Mtb BioA inh: -2; GDH-TPI counter: 4

What do the screens show for `COc1ccc(-c2nnc(NC(=O)c3ccc(S(=O)(=O)N4CCCc5ccccc54)cc3)o2)cc1`?
Mtb FBA inh: -1; Rv3671c inh: -11; FadD28 binding: -1; Mtb BioA inh: -1; GDH-TPI counter: 37*

Results for COC(=O)c1cc(C)nc2c1c(C)nn2-c1ccccc1 ?
Mtb FBA inh: 2; Rv3671c inh: 3; FadD28 binding: -2; Mtb BioA inh: 0; GDH-TPI counter: 15

What do the screens show for `COc1ccc(CN2CCc3c([nH]c4ccccc34)C2)cc1Br`?
Mtb FBA inh: 11; Rv3671c inh: 3; FadD28 binding: 1; Mtb BioA inh: -4; GDH-TPI counter: 43*
